The text below walks through data of PubChem BioAssay (Tox21).

SMILES strings stand for the structures. Inconclusive results are not listed. Values without a mark were called inactive. Unless noted, calls follow the shape of the full dose curve.
% is scaled to controls: 0 for no effect and ±100 for the full control effect.

System in one test: not listed separately
Kind of test: qHTS assay to identify small molecule agonists of the estrogen related receptor (ERR) signaling pathway (AID 1224820; active = well fitted activation curve with a large enough effect in the repeat runs). Conditions: ERR reporter cell line, luciferase agonist mode; series mostly up to 46.1 µM; activation: at the top concentration. The essentials:
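An ERR cell line provided by NTP was seeded at 2,000 cells per well and allowed to settle for 6 h before compounds in DMSO were added. After 18 h at 37 C, luciferase activity was measured by One-Glo luminescence.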
(qHTS replaces the single test concentration by a dilution series.)
As to `CN1C2CCC1CC(OC(c1ccccc1)c1ccccc1)C2` (stereo not given), the “activation” value was -17.1%.

Take `COc1cc(OC)c(/C=C2/C(=O)Nc3ccccc32)c(OC)c1`: the “activation” value was -89.3%.

Regarding `Oc1cc2c(cc1O)C(c1ccccc1)CNCC2` (stereo not given), the “activation” value was -35.6%.

For the compound `Oc1ccc(-c2nc(-c3ccc(F)cc3)c(-c3ccncc3)[nH]2)cc1`, the “activation” value was -90.5%.

Turning to `CSc1ccccc1N1CCN(CCCCCC(=O)NC2CCCc3ccccc32)CC1` (stereo not given), the “activation” value was -71.8%.

With `Oc1ccc2ccccc2c1SSc1c(O)ccc2ccccc12`, the “activation” value was -62.2%.

For `O=C1NC(=O)/C(=C/c2ccc3nccnc3c2)S1`, the “activation” value is 18.1%.

Regarding `CC1CNCCN1S(=O)(=O)c1cccc2cnccc12` (stereo not given), the “activation” value was 18.2%.

With `CC[C@H](NC(=O)c1c(C)c(-c2ccccc2)nc2ccccc12)c1ccccc1`, the “activation” value was -67.3%.

A further test concerns estrogen-related receptor alpha (ERRalpha) with PGC-1alpha coactivator, human. Kind of test: qHTS assay to identify small molecule antagonists of the estrogen related receptor signaling pathway with the pleiotropic PPARgamma coactivator (PGC) (AID 1224821).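 Also: lower luminescence signal means antagonism of PGC/ERR signalling; nearly all actives have a fitted effect of over 50% in size.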 As to conditions: ERR/PGC reporter cell line, luciferase, antagonist mode; series mostly up to 46.1 µM; activity change, negative = inhibition: at the top concentration. The gist of the method:
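A PGC/ERR cell line supplied by NTP is seeded, allowed 6 h at 37 C, and treated with test compounds in DMSO for 18 h. Signal is then measured as luciferase luminescence using One-Glo.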
In the case of `NS(=O)(=O)c1ccc(-n2nc(C(F)(F)F)cc2-c2ccc(Cl)cc2)cc1`, the “activity change, negative = inhibition” value was -11.4%.

For `NCCCNCCCCNCCCN`, the “activity change, negative = inhibition” value was -0.189%.

As for `N[C@H](C(=O)O)c1cc(O)cc(O)c1`, the “activity change, negative = inhibition” value is -18.6%.

With `N[C@@H](Cn1ccc(=O)c(O)c1)C(=O)O`, the “activity change, negative = inhibition” value was 4.23%.

Turning to `O=C(c1ccc2c(c1)OCCO2)N1CCCCC1`, the “activity change, negative = inhibition” value is 18.3%.

On to `CNC(=O)c1cc2c(cn1)[nH]c1ccccc12`, for which the “activity change, negative = inhibition” value is 44%.

With `CN1CCc2ccccc2Cc2[nH]c3ccccc3c2CC1`, the “activity change, negative = inhibition” value was -5.65%.

For `C[C@H](NC(=O)/C(C#N)=C/c1ccc(O)c(O)c1)c1ccccc1`, the “activity change, negative = inhibition” value was 46.4%.

In the case of `COc1cc(N)c(Cl)cc1C(=O)OCCN1CCCCC1`, the “activity change, negative = inhibition” value was 0.669%.

As for `C[C@](Cc1ccc(O)c(O)c1)(NN)C(=O)O`, the “activity change, negative = inhibition” value was 1.52%.

Consider `NCCCC(=O)O`, for which the “activity change, negative = inhibition” value is -8.05%.

Turning to `COc1ccc(Br)cc1S(=O)(=O)NC(=O)/C=C/c1ccccc1Cc1ccc2ccccc2c1`, the “activity change, negative = inhibition” value was 57.9%.

On to `O=c1[nH]c2ccccc2c2ccccc12`, for which the “activity change, negative = inhibition” value is 10.6%.

For `CSc1nc(N)c2ncn([C@@H]3O[C@H](COP(=O)(O)OP(=O)(O)O)C(O)[C@H]3O)c2n1` (stereo not given in full), the “activity change, negative = inhibition” value was 31.1%.

Take `CN(C)CCCC1(c2ccc(F)cc2)OCc2cc(C#N)ccc21` (stereo not given): the “activity change, negative = inhibition” value was 36.9%.

`[Li+]`: the “activity change, negative = inhibition” value was -8.79%.

With `O=C(O)C1CCCNC1` (stereo not given), the “activity change, negative = inhibition” value was 6.41%.

Regarding `COC(=O)C(N)Cc1ccc(Cl)cc1` (stereo not given), the “activity change, negative = inhibition” value was -0.864%.

As for `CC[C@H]1OC(=O)[C@H](C)[C@@H](O[C@H]2C[C@@](C)(OC)[C@@H](O)[C@H](C)O2)[C@H](C)[C@@H](O[C@@H]2O[C@H](C)C[C@H](NC)[C@H]2O)[C@](C)(O)C[C@@H](C)CN(C)[C@H](C)[C@@H](O)[C@]1(C)O`, the “activity change, negative = inhibition” value is 11.4%.

As for `Cn1cnc2c(NCc3ccccc3)nc(NCCO)nc21`, the “activity change, negative = inhibition” value is -0.439%.

As to `N[C@H](CCCP(=O)(O)O)C(=O)O`, the “activity change, negative = inhibition” value is 14.9%.

`CN(CCCOc1ccc(Cc2ccccc2)cc1)CCC(=O)O`: the “activity change, negative = inhibition” value was -3.08%.

In the case of `O=Nc1ccc2oc(=O)ccc2c1`, the “activity change, negative = inhibition” value is 219%.

Take `CC(=O)O[C@H]1Cc2ccccc2N(C(N)=O)c2ccccc21`: the “activity change, negative = inhibition” value is 11%.

`NC(N)=NC(N)=Nc1ccccc1`: the “activity change, negative = inhibition” value was 4.36%.

For the compound `CN1[C@@H](CC(=O)c2ccccc2)CCC[C@H]1C[C@H](O)c1ccccc1`, the “activity change, negative = inhibition” value was 3.5%.

With `COc1ccc(NC(=O)/C=C/c2ccc(Cl)cc2)cc1`, the “activity change, negative = inhibition” value is 19.2%.

Turning to `Cc1cccc(C)c1OCC(N)C(C)C` (stereo not given), the “activity change, negative = inhibition” value was 11%.

For `CC(=O)O[C@H]1C[C@@H]2CC[C@@H]3[C@H](CC[C@@]4(C)[C@H]3C[C@H]([N+]3(C)CCCCC3)[C@@H]4OC(C)=O)[C@@]2(C)C[C@@H]1[N+]1(C)CCCCC1`, the “activity change, negative = inhibition” value was -6.7%.

On to `COc1cc(/C=C(\C#N)C(=O)c2ccc(O)c(O)c2)cc(I)c1O`, for which the “activity change, negative = inhibition” value is 9.85%.

With `CN1Cc2sccc2C(c2ccc(O)c(O)c2)C1` (stereo not given), the “activity change, negative = inhibition” value was 2.21%.
